Shown are actives, neighbours in structure and some others; about 4% of the full set was active somewhere.
KKLEB cytotox: reduces viability of KKLEB cystic fibrosis airway cells; 360,000 tested, 0.36% active; KKLEB CF airway cells viability, ATPlite luminescence, overnight; active compounds read low; cells stimulated with P. aeruginosa culture filtrate; AID 602141; activity change (cytotoxicity), % at 5 µM;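 active means corrected activity change at or below -50% at 5 µM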
TWEAK-Fn14 inh: blocks TWEAK-Fn14 interaction in a reporter cell assay; inhibition, % at 10 µM; TWEAK-stimulated Fn14 reporter cells, luciferase luminescence, 8 h; AID 1159606; 360,000 tested, 2% active; in the data active means inhibition above about 50%
CF NFkB inh: inhibitors of cystic fibrosis induced NF-kB. inhibition, % at 5 µM. KKLEB NF-kB-GFP reporter, PAF-induced, GFP fluorescence overnight. AID 588850. 360,000 tested, 0.86% active;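 active means at least 50% inhibition at 5 µM, scaled per plate between neutral and stimulator controls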;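 further: PAF is a Pseudomonas aeruginosa culture filtrate used as stimulus; plate controls were PAF-stimulated DMSO wells for no effect and unstimulated DMSO wells for full effect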
HIF-2a inh: blocks HIF-2a reporter activity; 786-0 RCC cells HIF-2a reporter, luciferase luminescence, overnight; inhibition, % at 18.8 µM; 360,000 tested, 0.72% active; AID 624352;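 active means inhibition of the luminescence signal of 40% or more relative to plate controls, in a single-dose primary screen at 18.75 µM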
TROY NFkB inh: inhibitors of TROY-dependent NF-kB signaling; 360,000 tested, 0.98% active; AID 1347056; Q293 LMP1-TROYcd NF-kB luciferase reporter, 4 h; inhibition, % at 10 µM;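 active means compounds whose plate-normalised and pattern-corrected inhibition of the luciferase reporter signal at the single screening dose is 50% or more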
Peg3 prom inh: Peg3 promoter activity inhibition. 360,000 tested, 1.7% active. HeLa PEG-Prom luciferase reporter, luminescence, overnight. inhibition, % at 20 µM;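 active means inhibition of at least 50% at 20 µM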
* = called active by the depositor; . = not tested or not shown.

SMILES	KKLEB cytotox	TWEAK-Fn14 inh	CF NFkB inh	HIF-2a inh	TROY NFkB inh	Peg3 prom inh
COc1cc2c(cc1NC(=O)C(C)Sc1ccc(NC(C)=O)cc1)oc1ccccc12 (stereo not given)	-17	66*	10	-92	8	15
O=C(Nc1ccccc1)Nc1cc(OCC(F)(F)F)cc(OCC(F)(F)F)c1	-51*	59*	46	-13	43	42
CN(C(=O)c1ccc(NC(=O)Cc2cccc([N+](=O)[O-])c2)cc1)C1CCCC1	-8	-22	-66	6	-4	6
CCCC(=O)Nc1ccc(-c2csc(N/N=C\c3ccncc3)n2)cc1	0	20	-26	-174	-37	68*
Cc1ccc(-c2nc(CSCC(=O)N3CCCC3)c(C)o2)cc1	14	4	0	-38	0	-16
COCCn1c(Cc2ccccc2)nnc1SCC(=O)Nc1oc(C)c2c(C)n[nH]c(=O)c12	-3	6	-2	-9	57*	4
Nc1nc2ccc(Cl)cc2cc1C(=O)NCCc1c[nH]c2ccccc12	.	52*	.	4	21	.
CC(/C=N/NC(=O)c1sc(N)nc1C)=C\c1ccccc1	11	0	-8	-133	-22	-173
Cc1c(C(=O)OCC(=O)N2CCCC(C)C2)oc2ccccc12 (stereo not given)	-18	-27	12	-128	-70	-154
O=C(CCN1C(=O)/C(=C/c2ccccc2Cl)SC1=S)Nc1ccccn1	-6	-6	-12	-1	-19	-47
CCC(=O)c1cc(F)c(N2CCN(S(=O)(=O)c3ccccc3)CC2)cc1C	4	4	-2	-10	2	23
Cc1c(CCCl)c(Cl)n2c(nc3ccccc32)c1C#N	-85*	109*	78*	84*	27	101*
O=C(Nc1cccc(S(=O)(=O)c2cccc(NC(=O)c3ccco3)c2)c1)c1ccco1	-3	59*	-12	21	42	36
Nc1nc2ccccc2cc1C(=O)NCCCCc1ccccc1	.	53*	.	-48	14	.
COc1ccc(S(=O)(=O)NCCCn2ccnc2)cc1C(C)(C)C	-1	-17	8	7	-6	18
CCN1CCN(Cc2ccc(NC(=O)c3ccc(C)c(NC(=O)c4cccc(-c5cn[nH]c(=O)c5)c4)c3)cc2C(F)(F)F)CC1	-6	-188	72*	24	-32	4
O=Cc1ccc(OCCN2CCCC2=O)cc1	14	24	-22	14	8	13
C[C@@H](NC(=O)Cn1ccc(NC(=O)OCc2ccccc2)nc1=O)c1cccc2ccccc12	16	-1	-12	30	0	13
O=C(CN1C(=O)C2C3C=CC(C3)C2C1=O)Nc1nc2ccccc2[nH]1 (stereo not given)	1	73*	0	-56	.	-59
O=c1c2sc(-c3ccccc3)cc2nc2n1CCC2	-8	74*	-13	-35	22	-57
Cc1ccc2cccc(SCC(=O)NCC#N)c2n1	1	2	2	16	-6	5
Cc1cc(C)c2c(N)c(C(=O)c3ccccc3Cl)sc2n1	-7	11	11	6	17	22
O=C(O)c1ccc(NNC(=S)Nc2cc(C(F)(F)F)ccc2Cl)cc1	13	69*	0	-6	47	26
COC(=O)c1ccccc1NC(=O)c1ccc(-c2ccc(Br)cc2)o1	-6	77*	4	-169	81*	-168
CCCCCCCCCCCCCCCC[n+]1ccc(/C=N/O)cc1	-16	40	28	70*	42	104*
CC1(C(=O)Nc2cccc3cccnc23)CCN1Cc1ccc(-c2ccccc2)o1 (stereo not given)	23	9	-24	11	-16	15
Clc1cccc(Cl)c1/C=C/c1nc2ccccc2[nH]1	-36	3	-16	-240	-40	-190
CS(=O)(=O)c1ccc(Cl)c(NC(=O)COC(=O)CNC(=O)c2ccc(Br)o2)c1	3	-2	-6	3	12	5

Screening results deposited in PubChem by Sanford-Burnham Center for Chemical Genomics.
